These results are taken from PubChem BioAssay (EPA / NIEHS).

Experiment [1] is described as follows: STM_H9_OrnithineISnorm_perc: Stemina devTOX quickPredict H9 human embryonic stem cell (hESC)-based Assay for Ornithine (ORN) Metabolite Biomarker, Normalized (AID 2283712; active means hit-call score of the fitted dose curve at least 0.9, where 1 is the maximum; inactive means score below 0.9;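 further: ornithine released into spent medium during last day measured by mass spectrometry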). The method in brief: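 UPLC-HRMS readout: endogenous ornithine EIC area / 13C-ORN internal standard, then % of 0.1% DMSO median. H9 hESCs (pluripotent), 72h exposure, re-dosed with fresh media q24h; last 24-h spent media, deproteinized in 40% acetonitrile.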

A short description of experiment [2]: STM_H9_CystineISnorm_perc: Stemina devTOX quickPredict H9 human embryonic stem cell (hESC)-based Assay for Cystine (CYSS) Metabolite Biomarker, Normalized (AID 2283713; active means hit-call score of the fitted dose curve at least 0.9, where 1 is the maximum; inactive means score below 0.9). In outline:
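UPLC-HRMS read-out: endogenous cystine peak area in spent medium, normalized to isotope-labeled internal standard and to median of 0.1% DMSO controls. Pluripotent H9 cells, 72h exposure, daily medium/compound replenishment; medium from last 24h sampled.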

A short description of experiment [3]: STM_H9_OrnCyssISnorm_ratio: Stemina devTOX quickPredict H9 human embryonic stem cell (hESC)-based Assay for Ornithine (ORN):Cystine (CYSS) Ratio (AID 2283714). The method in brief: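 UPLC-HRMS of spent media: ORN/CYSS ratio of internal-standard-normalized percentages, DMSO (0.1%) baseline. Pluripotent H9 hESCs, 72h exposure, daily re-dosing with fresh media; last 24h media collected.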

Experiment [4] can be described thus: CEETOX_H295R_MTT_cell_viability: Viability Assessment in the CeeTox HT-H295R MTT Assay (AID 2283718; active means hit-call score of the fitted dose curve at least 0.9, where 1 is the maximum; inactive means score below 0.9;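 on AC50: curve fitted both ways so AC50 may mark viability loss or gain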). In outline:
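Human H295R adrenal cells, prestimulated 48 h with 10 uM forskolin, were exposed 48 h to chemicals in 0.1% DMSO. Viability was measured in the same wells by MTT (0.5 mg/ml, 4 h, 37 C), absorbance 570/650 nm, as percent of controls.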

A short description of experiment [5]: Tanguay_ZF_120hpf_ActivityScore_legacy: (Legacy) Oregon State University Tanguay Lab 120 Hour Post-fertilization zebrafish Assay Score for Activity (AID 2283742).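 On AC50: dechorionated Tropical 5D wild-type zebrafish embryos held singly per well.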 In outline: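 Dechorionated 5D embryos, one per well, static exposure 6–120 hpf, 28C, sealed and dark; final DMSO 0.64% (vol/vol). Brightfield binary scoring of mortality plus 18 endpoints; gain-of-signal fit versus DMSO baseline.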

For experiment [6], the system named is zebrafish Androgen Receptor (AR), gene 100005148. The experiment can be described thus: ATG_zfAR_XSP1: Attagene TRANS-FACTORIAL Multi-Species (XSP1) HepG2 Assay for zebrafish Androgen Receptor (AR) (AID 2283771). In outline: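 Gain-of-signal versus DMSO was measured as reporter transcripts quantified by RT-PCR, fluorescent labelling and capillary electrophoresis after 24 h chemical exposure. The cells were HepG2 expressing a chimeric zebrafish AR-GAL4, co-stimulated with 3 nM 6-alpha-fluorotestosterone.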

The target of experiment [7] is zebrafish Estrogen Receptor (ESR1), esr1 (gene 259252) (UniProt P57717). The experiment can be described thus: ATG_zfER1_XSP1: Attagene TRANS-FACTORIAL Multi-Species (XSP1) HepG2 Assay for zebrafish Estrogen Receptor (ESR1) (AID 2283772). In outline: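 HepG2 cells transiently transfected with a GAL4-UAS reporter and chimeric zebrafish ER-Gal4, dosed 24 h with 3 nM 6-alpha-fluorotestosterone present. Reporter mRNA measured by RT-PCR and capillary electrophoresis; gain of signal versus DMSO.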

Experiment [8] deals with zebrafish Estrogen Receptor (ESR2B), gene 317733. The experiment can be described thus: ATG_zfER2b_XSP1: Attagene TRANS-FACTORIAL Multi-Species (XSP1) HepG2 Assay for zebrafish Estrogen Receptor (ESR2B) (AID 2283773). In outline: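 Multiplexed TRANS format in transfected HepG2 liver cells, chimeric NR-Gal4 from zebrafish ESR2B. 24 h dosing; medium contains 3 nM 6-alpha-fluorotestosterone. mRNA induction by RT-PCR/CE, positive direction vs DMSO.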

Experiment [9] deals with frog Estrogen Receptor (ESR2), gene 100174814. Briefly: ATG_frER2_XSP1: Attagene TRANS-FACTORIAL Multi-Species (XSP1) HepG2 Assay for frog Estrogen Receptor (ESR2) (AID 2283774). The method in brief:
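HepG2, transient MRTU transfection (GAL4-UAS reporters, exogenous NR-Gal4 chimeras); 24 h compound exposure; 3 nM 6α-fluorotestosterone co-added; total RNA → RT-PCR → 6-FAM primer extension → HpaI → CE. Positive direction vs DMSO.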

A short description of experiment [10]: ACEA_AR_agonist_AUC_viability: ACEA Biosciences xCELLigence Real-Time Cell Analysis on Androgen Receptor Agonism for Viability (AID 2283775).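 On AC50: viability read 80 hours after compound addition.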 The method in brief: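 Viability endpoint from xCELLigence impedance in 22Rv1 prostate cells at 80 h. Eight-point series, 100 uM maximum final.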
Experiment [11] is described as follows: ACEA_AR_antagonist_AUC_viability: ACEA Biosciences xCELLigence Real-Time Cell Analysis on Androgen Receptor Antagonism for Viability (AID 2283776).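 Further: area under impedance growth curve at 80 h after dosing as viability; hits lower the growth signal relative to DMSO meaning cytotoxicity.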 In outline:
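22Rv1 human prostate cancer cells were seeded on electrode plates, monitored overnight, then exposed to eight 1:4 dilutions from 100 uM final. Impedance-based growth kinetics at 80 h gave an AUC viability endpoint normalized to DMSO.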

Experiment [12] can be described thus: ArunA_CellTiter_hNC: Viability Assessment in the ArunA Biomedical's Oris Neural Crest (hNC) Cell Migration Assay (AID 2283752). The method in brief: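 hNC cells (H9 ESC-derived), 60,000/well, Matrigel, LIF + bFGF medium; 16 h 37C attachment; 72 h compound in test medium; CellTiter Aqueous One read-out; loss-of-signal vs DMSO baseline.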
Experiment [13] can be described thus: ArunA_CellTiter_hNP: Viability Assessment in the ArunA Biomedical's Oris Neural Crest (hNC) Cell Migration Assay (AID 2283753). The method in brief: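 Viability read with CellTiter 96 Aqueous One after 72 h chemical exposure of human hNP1 neuroprogenitors, which were plated on Matrigel in LIF/bFGF medium 16 h beforehand. Endpoint fitted in positive direction relative to DMSO.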

The nature of experiment [14]: ArunA_Migration_hNP: ArunA Biomedical's Oris Neuroprogenitor (hNP) Cell Migration Assay (AID 2283754). In outline: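 Readout is calcein-AM fluorescence (ex494/em517) of cells migrating into the detection zone, relative to DMSO. hNP1 cells (H9-derived) grown on Matrigel behind stoppers 16 h, then stoppers pulled and chemical applied 72 h; cytochalasin D as control.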

Experiment [15] in a line: ArunA_Migration_hNC: ArunA Biomedical's Oris Neural Crest (hNC) Cell Migration Assay (AID 2283755). In outline: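 Calcein-AM fluorescence (ex494 nm/em 517 nm) in the stopper-defined detection zone quantifies migration of hNC cells after 72 h chemical exposure; 60,000 cells/well plated on Matrigel with LIF and bFGF, 16 h pre-incubation. DMSO baseline.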
The nature of experiment [16]: ArunA_NOG_NucleusCount: ArunA Biomedical's Neurite Outgrowth (NOG) Assay for Nucleus Count (AID 2283756). The method in brief:
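Viable neuron count, from Hoechst nuclei passing size and intensity gates, imaged at 20x on differentiated H9-derived human neurons. Exposure lasted 48 h from seeding; activity was scored relative to DMSO.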

The nature of experiment [17]: ArunA_NOG_NeuriteLength: ArunA Biomedical's Neurite Outgrowth (NOG) Assay for Neurite Length (AID 2283757). In outline: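 Total neurite length per neuron, from traced βIII-tubulin-labelled processes longer than 10 um on viable Hoechst-gated cells, was scored as decrease from DMSO. Cells were hESC (H9)-derived neurons given 48 h chemical exposure immediately after seeding.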

Experiment [18] can be described thus: ArunA_NOG_NeuritesPerNeuron: ArunA Biomedical's Neurite Outgrowth (NOG) Assay for Neurites Per Neuron (AID 2283758). In outline: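 Differentiated human H9-derived neurons exposed to chemicals for 48 h from seeding, then stained with Hoechst and βIII-tubulin/DyLight 488. Automated imaging counted neurites (processes >10 um) per valid neuron; loss of signal versus DMSO scored.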

Records with an inconclusive call do not appear. Calls of active or inactive are those of the source. How the source made its calls, unless noted: active means hit-call score of the fitted dose curve at least 0.9, where 1 is the maximum; inconclusive means response in the unintended direction; inactive means score below 0.9.

zebrafish Estrogen Receptor (ESR1), esr1 (gene 259252), sequence (P57717 whole entry, looked up, the tested form may be a part): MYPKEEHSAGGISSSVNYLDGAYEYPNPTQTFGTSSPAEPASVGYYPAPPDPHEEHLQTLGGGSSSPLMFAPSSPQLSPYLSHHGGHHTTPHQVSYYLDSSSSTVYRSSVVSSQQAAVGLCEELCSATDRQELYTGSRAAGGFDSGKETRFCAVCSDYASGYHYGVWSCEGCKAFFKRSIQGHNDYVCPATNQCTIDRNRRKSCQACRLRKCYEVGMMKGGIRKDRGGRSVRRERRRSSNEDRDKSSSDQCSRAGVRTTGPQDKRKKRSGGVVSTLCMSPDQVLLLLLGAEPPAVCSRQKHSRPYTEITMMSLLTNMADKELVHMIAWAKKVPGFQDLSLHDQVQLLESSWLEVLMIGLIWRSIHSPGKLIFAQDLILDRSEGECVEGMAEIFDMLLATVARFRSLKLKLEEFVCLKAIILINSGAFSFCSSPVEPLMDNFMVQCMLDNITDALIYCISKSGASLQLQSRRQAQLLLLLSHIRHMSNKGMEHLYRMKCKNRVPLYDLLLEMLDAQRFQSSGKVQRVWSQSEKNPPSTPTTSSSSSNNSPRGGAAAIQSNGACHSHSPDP

With `CCN(CC)CCOc1ccc(C(=C(Cl)c2ccccc2)c2ccccc2)cc1`, the AC50 is 6.22 µM (active) in experiment [1]; 1.17 µM (active) in experiment [2]; 2.53 µM (active) in experiment [3]; 37.8 µM (active) in experiment [5]; 13.1 µM (active) in experiment [10]; 12.4 µM (active) in experiment [11]. For the same molecule, the result in experiment [4], in [6], in experiment [7], in experiment [8] and in experiment [9] was inactive.

As for `CCCCCCCCCCCCCCCCO`, the outcome in [1], in [2], in [5], in [10] and in [11] was inactive.

`O=C1NC(=O)C(c2ccccc2)(c2ccccc2)N1`: the outcome in [1], in experiment [2], in [3] and in experiment [5] was inactive. Moreover, the results for the AC50 in experiment [10] and in experiment [11] were 33.6 µM (active) and 28.7 µM (active), respectively.

Regarding `Cc1ccc(-c2cc(C(F)(F)F)nn2-c2ccc(S(N)(=O)=O)cc2)cc1`, the result in experiment [1], in experiment [2] and in [5] was inactive. For the same molecule, the AC50 was 70.4 µM (active) in experiment [12]; 76.5 µM (active) in [13]; 81.9 µM (active) in experiment [14]; 78.7 µM (active) in [15]; 7.13 µM (active) in experiment [16]; 12.9 µM (active) in [17]. For the same molecule, the AC50 in experiment [18] was 13.9 µM (active); in [10] it was 17.7 µM (active); in experiment [11], 15.9 µM (active).

Consider `Nc1nc(=S)c2[nH]cnc2[nH]1`, for which the AC50 in [1] was 3.06 µM (active); in [2], 2.13 µM (active); in [3], 2.97 µM (active); in experiment [4], 2.52 µM (active); in experiment [10], 0.655 µM (active); in experiment [11], 0.212 µM (active). The outcome in experiment [5] was inactive.

In the case of `CCc1nc(N)nc(N)c1-c1ccc(Cl)cc1`, the half-maximal activity concentration (AC50) in [1] was 30.7 µM (active); in experiment [2] it was 30.6 µM (active); in [3] it was 31.1 µM (active); in experiment [10], 50 µM (active); in [11], 50 µM (active). The outcome in [5] was inactive.

`O=C1OC(c2ccc(O)cc2)(c2ccc(O)cc2)c2ccccc21`: the outcome in experiment [1], in experiment [2], in experiment [3], in experiment [4], in [5] and in experiment [16] was inactive. Besides, the AC50 is 26.9 µM (active) in experiment [14], 15.9 µM (active) in experiment [15], 21.1 µM (active) in [10] and 19.8 µM (active) in [11].

On to `CC(=O)CC(c1ccccc1)c1c(O)c2ccccc2oc1=O` (stereo unspecified), for which the result in experiment [1], in [2], in experiment [5], in experiment [10] and in experiment [11] was inactive.

With `CN(C)CCCN1c2ccccc2Sc2ccc(Cl)cc21`, the AC50 was 3.51 µM (active) in experiment [1]; 0.751 µM (active) in [2]; 0.897 µM (active) in [3]; 33.7 µM (active) in experiment [5]; 22.2 µM (active) in experiment [10].

Regarding `O=NO`, the result in experiment [1], in experiment [2], in [5] and in experiment [11] was inactive.

For orientation: AC50 means the midpoint of the concentration-response curve, whichever way the signal moves.
